From PubChem BioAssay (NCI)
The panel holds about 79,000 compounds, 15% with a hit somewhere; the sample as a whole holds those more often. Active and inactive are the calls of the source. No stated cut-off is given here; in the data, active means growth inhibition above about 70%; inactive means the rest.

Experiments:
[1] = NCI Yeast Anticancer Drug Screen. Data for the wt1 strain (AID 149);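 further: 0% = growth of vehicle-treated wt1 cultures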; details: S. cerevisiae wt1 strain (SPY 50644) growth inhibition, active compounds read high
In short: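 Measured: growth of wt1 yeast under compound versus vehicle treatment, reported as inhibition.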

[2] = NCI Yeast Anticancer Drug Screen. Data for the rad50EPP+ strain (AID 151);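 further: 0% = growth of vehicle-treated control cultures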; details: S. cerevisiae rad50 mutant strain, active compounds read high
In short: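 Measured: growth inhibition of rad50EPP+ yeast. Reference: vehicle-treated controls. Screen uses strains with defined genetic alterations in DNA damage repair or cell cycle control.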

[3] = NCI Yeast Anticancer Drug Screen. Data for the mgt1 strain (AID 153); details: S. cerevisiae mgt1 mutant growth inhibition, active compounds read high
In short: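 Compounds were applied to mgt1 mutant yeast, and growth was then compared against vehicle-treated control cultures to give percent inhibition.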

[4] = NCI Yeast Anticancer Drug Screen. Data for the rad50 strain (AID 155);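 further: 0% = growth of vehicle-only cultures of the same strain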; details: S. cerevisiae rad50 strain growth inhibition, active compounds read high
In short: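 Growth of the mutant yeast was measured after compound exposure and referenced to vehicle-treated cultures.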

[5] = NCI Yeast Anticancer Drug Screen. Data for the mec2-1 strain (AID 157); details: S. cerevisiae mec2-1 strain, active compounds read high
In short: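 Compounds were applied to mec2-1 yeast cells. Their growth was then compared with that of vehicle-treated cultures to give growth inhibition.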

[6] = NCI Yeast Anticancer Drug Screen. Data for the rad14 strain (AID 159);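 further: 0% = growth of vehicle-treated control cultures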; details: S. cerevisiae rad14 strain growth inhibition, active compounds read high
In short: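 Here, inhibition of yeast growth was measured after compound exposure, using a strain with a genetic defect in DNA damage repair and vehicle-treated cultures as the reference.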

[7] = NCI Yeast Anticancer Drug Screen. Data for the sgs1 mgt1 strain (AID 161);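 further: 0% = growth of cultures given vehicle only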; details: S. cerevisiae sgs1 mgt1 strain, active compounds read high
In short: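 This yeast growth screen uses a strain with defined DNA-repair lesions; compound-treated growth is compared with vehicle-treated growth.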

[8] = NCI Yeast Anticancer Drug Screen. Data for the CLN2oe strain (AID 163);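 further: 0% = growth of vehicle-only control cultures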; details: S. cerevisiae CLN2oe strain, active compounds read high
In short: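 Cells of an engineered yeast line with disturbed cell-cycle regulation are treated with compound. Inhibition of growth is then calculated relative to the vehicle-treated reference.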

[9] = NCI Yeast Anticancer Drug Screen. Data for the cln2 rad14 strain (AID 165);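 further: 0% = growth equal to vehicle treated cultures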; details: S. cerevisiae cln2 rad14 strain, active compounds read high
In short: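 Strain: cln2 rad14 yeast, altered in cell cycle control and DNA damage repair. Read-out: growth inhibition vs vehicle.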

[10] = NCI Yeast Anticancer Drug Screen. Data for the bub3 strain (AID 167); details: S. cerevisiae bub3 mutant strain, active compounds read high
In short: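 Whole-cell yeast assay. The mutant strain was incubated with compounds, and growth inhibition was determined by comparison with vehicle-treated cells.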

[11] = NCI Yeast Anticancer Drug Screen. Data for the wt2 strain (AID 169);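 further: 0% = growth of vehicle-treated yeast cultures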; details: S. cerevisiae wt2 strain growth inhibition, active compounds read high
In short: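 Growth of compound-treated yeast is measured and expressed as inhibition relative to vehicle-only controls.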

[12] = NCI Yeast Anticancer Drug Screen. Data for the mlh1 strain (AID 171);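 further: 0% = growth of vehicle-treated control cultures of the same strain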; details: S. cerevisiae mlh1 strain growth inhibition, active compounds read high
In short: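 Test agents were incubated with yeast bearing a defined DNA damage repair or cell cycle control alteration; values are growth inhibition normalised to vehicle-treated cultures.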

[13] = NCI Yeast Anticancer Drug Screen. Data for the sgs1 strain (AID 173);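 further: 0% = growth of vehicle-only control cultures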; details: S. cerevisiae sgs1 mutant, active compounds read high
In short: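 Strain with an altered DNA repair or cell cycle pathway exposed to compound. Growth then measured. Value = inhibition versus vehicle control.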

[14] = NCI Yeast Anticancer Drug Screen. Data for the mlh1 rad18 strain (AID 175); details: S. cerevisiae mlh1 rad18 strain growth inhibition, active compounds read high
In short: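 A repair-deficient yeast strain is exposed to test compound, and growth is scored relative to vehicle-treated controls.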

[15] = NCI Yeast Anticancer Drug Screen. Data for the rad18 strain (AID 177); details: S. cerevisiae rad18 mutant growth inhibition, active compounds read high
In short: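 DNA-repair-defective yeast; compound treatment; growth inhibition scored against vehicle.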

[16] = at 5.0 µM (retest, dose inferred, filed as 0.5)
[17] = at 50.0 µM (retest, dose inferred, filed as 5.0)

Measured: growth inhibition

Oc1cccc2nc3ccccc3nc12
inactive: [1]; at 1.2 µM -55% | [1]; at 3.7 µM -46% | [1]; at 11.0 µM -30% | [1]; at 33.0 µM 1% | [2]; at 1.2 µM -47% | [2]; at 3.7 µM -31% | [2]; at 11.0 µM 6% | [2]; at 33.0 µM 63% | [3]; at 1.2 µM -22% | [3]; at 3.7 µM -14% | [3]; at 11.0 µM 6% | [3]; at 33.0 µM 20% | [4]; at 1.2 µM -4% | [4]; at 3.7 µM -8% | [4]; [16] -14% | [4]; at 11.0 µM 5% | [4]; at 33.0 µM 54% | [4]; at 50.0 µM 65.4% | [5]; at 1.2 µM -48% | [5]; at 3.7 µM -44% | [5]; [16] 9% | [5]; at 11.0 µM -33% | [5]; at 33.0 µM 24% | [5]; [17] 47% | [5]; at 50.0 µM 68.5% | [6]; at 1.2 µM -31% | [6]; at 3.7 µM -32% | [6]; at 11.0 µM -27% | [6]; at 33.0 µM 19% | [7]; [16] -4% | [7]; [17] 29% | [7]; at 50.0 µM 21% | [8]; at 1.2 µM -27% | [8]; at 3.7 µM -14% | [8]; at 11.0 µM -22% | [8]; at 33.0 µM 6% | [9]; [16] 1% | [9]; [17] 13% | [9]; at 50.0 µM 35.4% | [10]; at 1.2 µM -31% | [10]; at 3.7 µM -28% | [10]; [16] -3% | [10]; at 11.0 µM -16% | [10]; at 33.0 µM -4% | [10]; [17] 35% | [10]; at 50.0 µM 47.2% | [11]; at 1.2 µM -48% | [11]; at 3.7 µM -44% | [11]; at 11.0 µM -39% | [11]; at 33.0 µM -9% | [12]; at 1.2 µM -58% | [12]; at 3.7 µM -33% | [12]; at 11.0 µM -27% | [12]; at 33.0 µM 12% | [13]; at 1.2 µM -43% | [13]; at 3.7 µM -44% | [13]; at 11.0 µM -41% | [13]; at 33.0 µM -18% | [14]; [16] -41% | [14]; [17] 58% | [14]; at 50.0 µM 64.5% | [15]; at 1.2 µM -29% | [15]; at 3.7 µM -26% | [15]; at 11.0 µM -14% | [15]; at 33.0 µM 27%
active: [1]; at 100.0 µM 88% | [2]; at 100.0 µM 96% | [3]; at 100.0 µM 91% | [4]; [17] 73% | [4]; at 100.0 µM 95% | [5]; at 100.0 µM 94% | [6]; at 100.0 µM 92% | [8]; at 100.0 µM 93% | [10]; at 100.0 µM 94% | [11]; at 100.0 µM 75% | [12]; at 100.0 µM 92% | [13]; at 100.0 µM 86% | [15]; at 100.0 µM 93%

CN(C)CCC(C(=O)C(Br)Br)(c1ccccc1)c1ccccc1
active: [1]; at 33.0 µM 98% | [1]; at 100.0 µM 99% | [2]; at 100.0 µM 72% | [3]; at 11.0 µM 96% | [3]; at 33.0 µM 99% | [3]; at 100.0 µM 99% | [4]; at 11.0 µM 82% | [4]; at 33.0 µM 99% | [4]; [17] 99% | [4]; at 50.0 µM 98.8% | [4]; at 100.0 µM 99% | [5]; at 11.0 µM 96% | [5]; at 33.0 µM 99% | [5]; at 50.0 µM 99.3% | [5]; at 100.0 µM 100% | [6]; at 11.0 µM 95% | [6]; at 33.0 µM 99% | [6]; at 100.0 µM 99% | [7]; [17] 99% | [7]; at 50.0 µM 97.3% | [8]; at 11.0 µM 74% | [8]; at 33.0 µM 99% | [8]; at 100.0 µM 98% | [9]; [17] 99% | [9]; at 50.0 µM 99.1% | [10]; at 11.0 µM 94% | [10]; at 33.0 µM 99% | [10]; [17] 98% | [10]; at 50.0 µM 99.5% | [10]; at 100.0 µM 99% | [11]; at 11.0 µM 73% | [11]; at 33.0 µM 99% | [11]; at 100.0 µM 99% | [12]; at 33.0 µM 99% | [12]; at 100.0 µM 100% | [13]; at 11.0 µM 94% | [13]; at 33.0 µM 99% | [13]; at 100.0 µM 99% | [14]; [17] 99% | [14]; at 50.0 µM 99% | [15]; at 11.0 µM 88% | [15]; at 33.0 µM 99% | [15]; at 100.0 µM 99%
inactive: [1]; at 1.2 µM -2% | [1]; at 3.7 µM -1% | [1]; at 11.0 µM 26% | [2]; at 1.2 µM -2% | [2]; at 3.7 µM -5% | [2]; at 11.0 µM -1% | [2]; at 33.0 µM 21% | [3]; at 1.2 µM -1% | [3]; at 3.7 µM 0% | [4]; at 1.2 µM 0% | [4]; at 3.7 µM 12% | [4]; [16] 16% | [5]; at 1.2 µM 3% | [5]; at 3.7 µM 2% | [5]; [16] 16% | [5]; [17] 38% | [6]; at 1.2 µM 7% | [6]; at 3.7 µM 30% | [7]; [16] 40% | [8]; at 1.2 µM 0% | [8]; at 3.7 µM 12% | [9]; [16] 19% | [10]; at 1.2 µM -6% | [10]; at 3.7 µM 0% | [10]; [16] -69% | [11]; at 1.2 µM 0% | [11]; at 3.7 µM 2% | [12]; at 1.2 µM 2% | [12]; at 3.7 µM 1% | [12]; at 11.0 µM 61% | [13]; at 1.2 µM -1% | [13]; at 3.7 µM 17% | [14]; [16] 33% | [15]; at 1.2 µM 2% | [15]; at 3.7 µM 11%

C/C(=N\N=C(N)N)C(CN1CCOCC1)C(c1ccccc1)c1c(O)c2ccccc2oc1=O (stereo unspecified)
inactive: [1]; at 1.2 µM 2% | [1]; at 3.7 µM -2% | [1]; at 11.0 µM -3% | [1]; at 33.0 µM 3% | [1]; at 100.0 µM 42% | [2]; at 1.2 µM -6% | [2]; at 3.7 µM -3% | [2]; at 11.0 µM -6% | [2]; at 33.0 µM -3% | [2]; at 100.0 µM 10% | [3]; at 1.2 µM 1% | [3]; at 3.7 µM -2% | [3]; at 11.0 µM 0% | [3]; at 33.0 µM 37% | [3]; at 100.0 µM 48% | [4]; at 1.2 µM 3% | [4]; at 3.7 µM 5% | [4]; at 11.0 µM -15% | [4]; at 33.0 µM 21% | [5]; at 1.2 µM 1% | [5]; at 3.7 µM 1% | [5]; [16] 59% | [5]; at 11.0 µM -3% | [5]; at 33.0 µM 8% | [5]; [17] 59% | [5]; at 100.0 µM 51% | [6]; at 1.2 µM 4% | [6]; at 3.7 µM 1% | [6]; at 11.0 µM -2% | [6]; at 33.0 µM 6% | [8]; at 1.2 µM 0% | [8]; at 3.7 µM 7% | [8]; at 11.0 µM 2% | [8]; at 33.0 µM 18% | [8]; at 100.0 µM 48% | [9]; [16] 7% | [9]; [17] 7% | [10]; at 1.2 µM 5% | [10]; at 3.7 µM 4% | [10]; [16] 31% | [10]; at 11.0 µM 18% | [10]; at 33.0 µM 47% | [10]; [17] 31% | [10]; at 100.0 µM 43% | [11]; at 1.2 µM -1% | [11]; at 3.7 µM 0% | [11]; at 11.0 µM 0% | [11]; at 33.0 µM 35%
active: [4]; [16] 78% | [4]; [17] 78% | [4]; at 50.0 µM 86.5% | [4]; at 100.0 µM 94% | [5]; at 50.0 µM 80.7% | [6]; at 100.0 µM 93% | [7]; [16] 88% | [7]; [17] 88% | [7]; at 50.0 µM 86% | [9]; at 50.0 µM 85.5% | [10]; at 50.0 µM 77.8% | [11]; at 100.0 µM 95%
